Experimental findings from PubChem BioAssay are described below.

For experiment [1], the system named is Plasmodium falciparum Sir2 (PF13_0152, Sir2A). Description: Plasmodium falciparum Sir2A binding compounds – biochemical, small-molecule microarray, 635 nm fluorescence, primary screen (AID 1098).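 Note: score merges spot fluorescence intensity with its signal-to-noise ratio.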 The settings on record: fluorescence 635 nm, higher = more signal.
Experiment [2] can be described thus: probe aDKK1 binding to arrayed compounds – biochemical, biotinylated probe, 635/667 nm fluorescence, primary screen (AID 1099).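 Note: score merges 667nm spot fluorescence with signal to noise across triplicate slides.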 Particulars: small-molecule microarray, higher = more signal.
Experiment [3] is described as follows: probe aCHRDL2 binding to arrayed compounds – biochemical, biotinylated probe, 635/667 nm fluorescence, primary screen (AID 1100). The settings on record: small-molecule microarray, higher = more signal.
The nature of experiment [4]: change in splice reporter luminescence, either direction, cell-based, HEK293, spliceosome inhibition project, primary screen (AID 1101).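 Note: HEK293 cells carrying a splicing-competent luciferase reporter gene; test concentration not given here.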 Particulars: HEK293 splicing luciferase reporter, 24 h, higher = more signal, called active from +8 up or from −8 down.
In experiment [5] the target is Fibroblast growth factor 10 (Homo sapiens) (UniProt O15520). Briefly: compounds binding fibroblast growth factor 10 – biochemical, small-molecule microarray, 635 nm fluorescence, primary screen (AID 1102). Particulars: FGF10 binding, fluorescence 635 nm, higher = more signal.
Experiment [6] relates to glycogen synthase kinase-3 (GSK3A per assay name; protocol says GSK3B). Description: compounds binding glycogen synthase kinase-3 – biochemical, small-molecule microarray, 635 nm fluorescence, GSK3A, primary screen (AID 1103). Note: the record names both GSK3A and GSK3B. The settings on record: fluorescence 635 nm, higher = more signal.
Experiment [7] deals with Epidermal growth factor receptor (Homo sapiens) (UniProt P00533). Briefly: compounds binding epidermal growth factor receptor – biochemical, small-molecule microarray, 635 nm fluorescence, primary screen (AID 1104).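 Note: score merges 667 nm emission intensity with spot signal to noise over triplicate slides.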 The settings on record: EGFR binding, higher = more signal.
For experiment [8], the target named is Follistatin-related protein 3 (Homo sapiens) (UniProt O95633). Description: compounds binding follistatin-related protein 3 – biochemical, small-molecule microarray, 635 nm fluorescence, primary screen (AID 1105).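 Note: score merges emission near 667 nm and signal to noise per printed spot across three slides.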 Particulars: FSTL3 binding, higher = more signal.
The target in experiment [9] is Dickkopf-related protein 1 (Homo sapiens) (UniProt O94907). Description: small molecules binding DKK1 protein – biochemical, small-molecule microarray, 635 nm fluorescence scan, primary screen (AID 1106).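 Note: score merges emission near 667 nm with signal to noise over three replicate slides.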 The settings on record: higher = more signal.
In experiment [10] the test system is Inhibin beta A chain (activin A). Description: small molecules binding activin A – biochemical, small-molecule microarray, 635 nm fluorescence scan, primary screen (AID 1107).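 Note: mouse activin A protein probed at 4.33 µg/mL on printed slides; score merges bound-protein fluorescence near 667 nm with spot signal-to-noise.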 The settings on record: INHBA, higher = more signal.
Experiment [11] has as its system Human papillomavirus type 1a protein E7 (residues 44-93). Description: small molecules binding HPV E7 44-93 – biochemical, small-molecule microarray, residues 44-93, 635 nm fluorescence, primary screen (AID 1108).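 Note: E7 fragment applied at 1 µg/mL in TBST for 1 h at 4 C; score combines spot fluorescence with its signal to noise ratio.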 Particulars: fluorescence 635 nm, higher = more signal.
Experiment [12] in a line: hepatitis C replication reporter changes, two-sided – Huh7 cells, luciferase reporter, HCV replication inhibitor project, primary screen (AID 1109).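 Note: huh7 hepatoma cells harbouring a luciferase neomycin HCV replicon reporter; luciferase luminescence as measure of HCV replicon replication; test concentration not given here.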 Particulars: Huh7 HCV replicon luciferase reporter, 48 h; higher = more signal. For orientation: Reporter assays use an easily measured gene product as a stand-in for the process of interest.
Experiment [13] concerns the target Left-right determination factor 2 (Homo sapiens) (UniProt O00292). Description: small molecules binding LEFTY2 protein – biochemical, small-molecule microarray, 635 nm fluorescence scan, primary screen (AID 1110). Particulars: higher = more signal.
Experiment [14] concerns the target Calmodulin-1 (Homo sapiens) (UniProt P0DP23). Briefly: small molecules binding calmodulin-1 with EGTA – biochemical, small-molecule microarray, Cy5-labelled CALM1, profiling panel (AID 1111).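 Note: labelled calmodulin applied in Tris saline Tween buffer holding calcium plus EGTA and DTT.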 Particulars: Cy5-CALM1 binding fluorescence, higher = more signal.
Experiment [15] has the same target. Description: small molecules binding Ca-loaded calmodulin-1 – biochemical, small-molecule microarray, Cy5-labelled CALM1, plus calcium, artefact control for SMM control-protein annotation, profiling panel (AID 1112).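 Note: score merges spot fluorescence with signal to noise from triplicate slides.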 The settings on record: Cy5-CALM1 binding fluorescence, higher = more signal.
A short description of experiment [16]: probe aWnt5a binding to arrayed compounds – biochemical, biotinylated probe, 635/667 nm fluorescence, primary screen (AID 1113).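 Note: score merges 667 nm fluorescence intensity with signal-to-noise per printed feature.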 The settings on record: small-molecule microarray, higher = more signal.
Experiment [17] is described as follows: probe aShh binding to arrayed compounds – biochemical, biotinylated probe, 635/667 nm fluorescence, primary screen (AID 1114).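 Note: probe is biotin-labelled aShh protein from a stem cell growth factor screen; measures binding of labelled protein to compounds printed on the slide; score merges feature fluorescence at 667 nm with signal-to-noise.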 Particulars: small-molecule microarray, higher = more signal.
Experiment [18] is described as follows: probe aNog binding to arrayed compounds – biochemical, biotinylated probe, 635/667 nm fluorescence, primary screen (AID 1115).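 Note: probe is biotinylated aNog protein used at 0.15 µg/mL for 1 h at 4 C; z-score combines 667 nm fluorescence of each spot with its signal to noise.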 The settings on record: small-molecule microarray, higher = more signal.
Experiment [19] concerns the target Torsin-1A-interacting protein 1 (Homo sapiens) (UniProt Q5JTV8). Briefly: compound microarray binding of lysate hLAP1 – cell lysate, small-molecule microarray, COS7 lysate, 635/667 nm fluorescence, primary screen (AID 1116). The settings on record: 635 nm fluorescence, higher = more signal.
Experiment [20] concerns the target Alpha-bungarotoxin (Bungarus multicinctus) (UniProt P60615). Description: compounds binding labelled alpha-BTX control protein – biochemical, small-molecule microarray, Alexa647 label, 635/667 nm fluorescence, artefact control for SMM control protein annotation, profiling panel (AID 1117). Particulars: alpha-BTX-A647 binding fluorescence, higher = more signal.

The source made the active and inactive calls.

Sequence of Left-right determination factor 2 (Homo sapiens) (O00292 whole entry, looked up): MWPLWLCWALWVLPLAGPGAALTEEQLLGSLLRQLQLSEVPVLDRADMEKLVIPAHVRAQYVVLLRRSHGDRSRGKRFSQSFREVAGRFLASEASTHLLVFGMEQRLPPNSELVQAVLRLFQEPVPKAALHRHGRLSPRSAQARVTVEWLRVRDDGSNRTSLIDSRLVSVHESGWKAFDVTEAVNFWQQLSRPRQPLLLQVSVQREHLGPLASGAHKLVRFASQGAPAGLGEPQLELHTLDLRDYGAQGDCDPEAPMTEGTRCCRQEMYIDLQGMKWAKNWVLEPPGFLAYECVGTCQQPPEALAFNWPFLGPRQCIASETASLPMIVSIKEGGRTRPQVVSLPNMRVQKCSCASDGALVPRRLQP
Sequence of Alpha-bungarotoxin (Bungarus multicinctus) (P60615 whole entry, looked up): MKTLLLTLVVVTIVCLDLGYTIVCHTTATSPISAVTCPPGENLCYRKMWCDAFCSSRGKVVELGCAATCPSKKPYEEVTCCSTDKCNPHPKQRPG
Sequence of Dickkopf-related protein 1 (Homo sapiens) (O94907 whole entry, looked up): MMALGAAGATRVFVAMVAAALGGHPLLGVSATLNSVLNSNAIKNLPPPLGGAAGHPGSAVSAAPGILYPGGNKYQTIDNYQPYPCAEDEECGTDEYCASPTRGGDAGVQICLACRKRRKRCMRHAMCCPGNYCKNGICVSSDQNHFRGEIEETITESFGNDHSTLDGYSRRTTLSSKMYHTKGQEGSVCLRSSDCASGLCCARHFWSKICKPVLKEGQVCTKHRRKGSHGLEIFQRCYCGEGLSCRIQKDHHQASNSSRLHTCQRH
Sequence of Torsin-1A-interacting protein 1 (Homo sapiens) (Q5JTV8 whole entry, looked up): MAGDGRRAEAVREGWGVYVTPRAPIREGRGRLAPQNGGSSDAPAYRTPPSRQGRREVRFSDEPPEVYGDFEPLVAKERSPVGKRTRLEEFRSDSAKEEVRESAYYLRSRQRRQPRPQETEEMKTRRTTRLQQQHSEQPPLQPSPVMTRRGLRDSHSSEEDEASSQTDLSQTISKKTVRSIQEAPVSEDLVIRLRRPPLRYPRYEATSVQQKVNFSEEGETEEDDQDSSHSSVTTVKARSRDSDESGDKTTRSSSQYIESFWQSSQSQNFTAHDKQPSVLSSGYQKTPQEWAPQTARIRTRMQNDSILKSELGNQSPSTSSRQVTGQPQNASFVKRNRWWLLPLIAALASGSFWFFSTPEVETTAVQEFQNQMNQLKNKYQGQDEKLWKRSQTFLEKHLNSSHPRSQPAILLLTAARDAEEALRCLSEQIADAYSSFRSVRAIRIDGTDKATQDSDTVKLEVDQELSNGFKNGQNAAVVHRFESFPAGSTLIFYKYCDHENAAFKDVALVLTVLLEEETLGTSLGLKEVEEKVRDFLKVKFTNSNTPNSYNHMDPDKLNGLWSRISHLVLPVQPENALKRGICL
Sequence of Fibroblast growth factor 10 (Homo sapiens) (O15520 whole entry, looked up): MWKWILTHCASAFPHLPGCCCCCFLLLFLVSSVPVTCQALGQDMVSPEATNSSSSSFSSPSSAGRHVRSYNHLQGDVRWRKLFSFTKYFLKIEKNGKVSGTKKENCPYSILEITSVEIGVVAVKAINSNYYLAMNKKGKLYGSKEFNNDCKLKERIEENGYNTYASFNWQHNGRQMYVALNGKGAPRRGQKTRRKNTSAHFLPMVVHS
Sequence of Epidermal growth factor receptor (Homo sapiens) (P00533 whole entry, looked up): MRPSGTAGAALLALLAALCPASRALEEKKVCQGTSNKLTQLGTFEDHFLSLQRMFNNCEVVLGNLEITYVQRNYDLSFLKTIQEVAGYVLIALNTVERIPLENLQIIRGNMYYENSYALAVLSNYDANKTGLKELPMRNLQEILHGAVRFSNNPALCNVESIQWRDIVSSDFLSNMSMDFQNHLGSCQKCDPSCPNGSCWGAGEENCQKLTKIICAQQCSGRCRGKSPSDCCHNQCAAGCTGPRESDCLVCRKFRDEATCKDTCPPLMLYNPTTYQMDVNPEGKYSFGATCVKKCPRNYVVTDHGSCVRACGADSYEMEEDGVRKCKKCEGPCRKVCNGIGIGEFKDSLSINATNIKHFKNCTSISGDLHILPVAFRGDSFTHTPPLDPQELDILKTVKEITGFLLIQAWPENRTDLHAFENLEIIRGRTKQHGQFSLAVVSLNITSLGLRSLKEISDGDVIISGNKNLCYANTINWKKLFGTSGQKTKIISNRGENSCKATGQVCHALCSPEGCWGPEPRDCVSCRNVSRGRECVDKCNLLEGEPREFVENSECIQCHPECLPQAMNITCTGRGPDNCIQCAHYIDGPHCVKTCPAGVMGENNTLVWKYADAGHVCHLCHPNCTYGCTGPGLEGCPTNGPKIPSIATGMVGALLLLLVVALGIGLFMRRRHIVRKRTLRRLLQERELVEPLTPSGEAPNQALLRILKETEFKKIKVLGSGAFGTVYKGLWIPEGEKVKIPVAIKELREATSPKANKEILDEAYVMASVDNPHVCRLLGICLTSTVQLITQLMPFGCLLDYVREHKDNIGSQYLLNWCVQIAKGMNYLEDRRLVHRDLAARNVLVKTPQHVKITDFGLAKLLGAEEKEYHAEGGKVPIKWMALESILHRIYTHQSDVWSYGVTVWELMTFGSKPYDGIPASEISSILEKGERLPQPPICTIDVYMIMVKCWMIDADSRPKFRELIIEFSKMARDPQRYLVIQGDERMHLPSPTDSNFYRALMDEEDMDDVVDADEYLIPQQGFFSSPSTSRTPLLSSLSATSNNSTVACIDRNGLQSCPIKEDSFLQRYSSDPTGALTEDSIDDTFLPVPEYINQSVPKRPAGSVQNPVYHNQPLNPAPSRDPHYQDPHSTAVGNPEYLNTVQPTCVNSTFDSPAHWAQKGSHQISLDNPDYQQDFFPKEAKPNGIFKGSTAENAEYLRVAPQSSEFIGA
Sequence of Follistatin-related protein 3 (Homo sapiens) (O95633 whole entry, looked up): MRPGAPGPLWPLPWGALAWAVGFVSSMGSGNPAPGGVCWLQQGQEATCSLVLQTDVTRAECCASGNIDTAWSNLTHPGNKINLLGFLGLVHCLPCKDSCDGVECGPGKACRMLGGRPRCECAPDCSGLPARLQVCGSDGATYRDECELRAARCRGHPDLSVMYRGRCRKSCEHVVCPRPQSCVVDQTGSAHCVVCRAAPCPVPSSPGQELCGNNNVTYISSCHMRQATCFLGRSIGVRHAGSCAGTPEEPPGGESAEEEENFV

Regarding `COC(=O)[C@@]1(Cc2ccccc2)[C@H]2c3cc(C(=O)N(C)C)n(CCSCCO)c3C[C@H]2CN1C(=O)c1ccccc1`, the composite z-score in [1] was 0.751; in experiment [2] it was 0.692; in [3], 0.829; in [5], 0.3; in experiment [6], -0.205; in experiment [7], -0.348. The composite z-score in experiment [8] is -0.353; in experiment [9] it was -0.772; in experiment [10], 0.442; in [11], 0.933; in experiment [13], -0.654; in experiment [14] it was 1.26. Further, the composite z-score in experiment [15] came to 0.786; in experiment [16] it was 0.117; in experiment [17], 0.383; in [18], 1.66; in experiment [19] it was 0.0664; in experiment [20], 0.317. Also, the z-score was -1.48 (inactive) in [4] and -1.34 in experiment [12].
On to `O=C1NCC(=O)N2[C@@H]1C[C@@H](C(=O)O)[C@H]2c1cccc(OCCO)c1`, for which the composite z-score was 2.28 in experiment [1]; 3.06 in [2]; 1.73 in experiment [3]; 1.38 in experiment [5]; 1.38 in experiment [6]; 1.96 in [7]. In addition, the composite z-score was 1.66 in experiment [8]; 2.56 in experiment [9]; 1.74 in experiment [10]; 1.57 in [11]; 1.68 in experiment [13]; 2.17 in experiment [14]. Also, the composite z-score came out at 1.1 in [15]; 1.38 in experiment [16]; 3.13 in experiment [17]; 3.62 in experiment [18]; 4.92 in experiment [19]; 2.04 in [20]. In addition, the z-score in experiment [4] was 0.45 (inactive); in experiment [12], 0.19.
`C=C[C@H](COC(C)=O)N(C(=O)OC(C)(C)C)S(=O)(=O)c1ccc(Br)cc1`: the composite z-score in experiment [1] stood at 0.0995; in [2], 1.29; in experiment [3], 0.639; in experiment [5], 0.619; in experiment [6] it was 0.484; in [7] it was 0.517. For the same molecule, the composite z-score in experiment [8] was 0.507; in [9] it was 0.717; in [10] it was 0.838; in experiment [11] it was 0.4; in experiment [13], 0.467; in experiment [14] it was -0.159. The composite z-score in experiment [15] was -0.907; in experiment [16], 0.205; in experiment [17], 0.113; in experiment [18] it was -0.0185; in [19], 0.395; in experiment [20] it was 0.397. Moreover, the z-score in [4] is 0.353 (inactive); in [12], -0.757.
For the molecule `COCCOC(=O)N1C(=O)[C@@]2(c3cc(C#CC4=CCCCC4)ccc31)[C@H](c1ccc(O)cc1)N1[C@H](c3ccccc3)[C@H](c3ccccc3)OC(=O)[C@H]1[C@@H]2C(N)=O`, the composite z-score was 1.03 in experiment [1]; -0.327 in [2]; -0.624 in experiment [3]; 1.17 in [5]; 1.12 in [6]; 0.584 in experiment [7]. The composite z-score worked out at 1.16 in [8]; 0.639 in [9]; 0.155 in experiment [10]; 1.19 in experiment [11]; 0.63 in [13]; 0.624 in experiment [14]. Moreover, the composite z-score in [15] is 0.0442; in experiment [16] it was -0.0165; in [17], 0.157; in experiment [18], -0.564; in [19], 0.745; in experiment [20], 1.04. The z-score in experiment [4] was -1.03 (inactive); in experiment [12], -0.696.
In the case of `CC(=O)n1cc(C(O)C2C=CC3C(=O)N(C)C(=O)C3N2Nc2ccccc2)c2ccccc21` (stereo not given), the composite z-score in [1] was determined as 0.511; in [2], 0.906; in experiment [3], 1.18; in experiment [5], 1.17; in experiment [6], 0.292; in experiment [7] it was 1.27. Further, the composite z-score is 1.4 in experiment [8]; 1.02 in experiment [9]; 1.79 in experiment [10]; 1.35 in experiment [11]; 0.532 in experiment [13]; 0.202 in experiment [14]. The composite z-score in experiment [15] is -0.53; in experiment [16], 0.105; in experiment [17] it was 0.494; in experiment [18], 0.578; in experiment [19], 1.36; in [20] it was 1.18. Besides, the z-score is 1.45 (inactive) in experiment [4] and -0.581 in experiment [12].
For `COCCOC(=O)N1C(=O)[C@@]2(c3cc(C#Cc4ccc(OC)cc4)ccc31)[C@H](c1ccccc1OCCO)N1[C@H](c3ccccc3)[C@H](c3ccccc3)OC(=O)[C@H]1[C@@H]2C(=O)N1CCN(c2ncccn2)CC1`, the composite z-score in [1] is 0.864; in [2], -0.0148; in [3], 0.116; in [5] it was 0.743; in experiment [6], 0.806; in experiment [7], 0.339. For the same molecule, the composite z-score in experiment [8] is 0.369; in experiment [9], 0.27; in experiment [10], 0.345; in experiment [11], 1.18; in [13] it was 0.278; in experiment [14] it was 0.694. Further, the composite z-score in [15] is 0.805; in experiment [16] it was -0.118; in [17] it was 0.13; in [18], 0.121; in experiment [19] it was 0.949; in [20] it was 0.876. In addition, the values for the z-score in [4] and in experiment [12] were -0.0173 (inactive) and -1.49, respectively.
